Source: PubChem
The list is not random: actives were taken first. Their share in the collection is about 0.2%.
Bim-Bcl-B: human Bim-Bcl-B interaction inhibition; Q9HD36; bead-based flow cytometry, Bim peptide-Bcl-B binding; inhibition, % at 10 µM; 0.073% of 190,000 active; AID 951;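 further: 0% = tracer peptide without compound and 100% = reference inhibitor peptide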
Target sequence (Q9HD36 whole entry, looked up): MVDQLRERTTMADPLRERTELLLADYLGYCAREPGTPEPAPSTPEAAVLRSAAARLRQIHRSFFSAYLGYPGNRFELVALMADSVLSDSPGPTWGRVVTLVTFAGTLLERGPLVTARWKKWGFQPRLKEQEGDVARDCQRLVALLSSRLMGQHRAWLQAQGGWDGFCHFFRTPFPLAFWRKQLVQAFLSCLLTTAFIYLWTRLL
Bim-Bfl-1: disrupts Bim binding to human Bfl-1. inhibition, % at 10 µM. AID 1008. Q16548. 0.12% of 190,000 active. Bead-based flow cytometry, Bim-Bfl-1 binding inhibition;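 further: 0% = wells without compound plus tracer and 100% = blocker peptide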
Bcl-XL Bim block: disrupts Bim peptide binding to human Bcl-XL. Q07817. bead flow cytometry, fluorescence. inhibition, % at 10 µM. 0.04% of 190,000 active. AID 1007
Bim-Bcl-2: disrupts Bim peptide binding to human Bcl-2 | P10415 | Bead-based flow cytometry, Bim peptide-Bcl-2 binding | inhibition, % at 10 µM | 0.06% of 190,000 active; in the data active means inhibition above about 40%;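 further: 0% = no compound wells with probe peptide and 100% = reference peptide inhibitor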
Pf gametocyte: inhibitors of late stage P. falciparum gametocyte viability | P. falciparum stage V gametocytes, ATP luminescence, 24 h | inhibition, % at 10.9 µM | 0.065% of 150,000 active | AID 743093;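 active means inhibition above the mean plus 3 SD of compounds within the control limits, set per campaign, cut at about 38% in these data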;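 further: 0% = DMSO wells and 100% = medium only without gametocytes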
Bcl-W Bim block: disrupts Bim peptide binding to human Bcl-W | Q92843 | bead-based flow cytometry | inhibition, % at 10 µM | 0.02% of 190,000 active;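 further: 0% = bound tracer without compound and 100% = peptide blocker; higher means less fluorescent Bim peptide bound to Bcl-W beads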
* hit, by the source's call; nt = no result given. Unless noted, no stated cut-off is given here; in the data, active means inhibition above about 40%.

SMILES | Bim-Bcl-B | Bim-Bfl-1 | Bcl-XL Bim block | Bim-Bcl-2 | Pf gametocyte | Bcl-W Bim block
COC(=O)C1=C(c2ccc(F)cc2OCc2ccccc2)C[C@@H]2CC[C@H]1N2C(=O)NCc1ccc([N+](=O)[O-])cc1 | nt | nt | nt | nt | 23 | nt
COC(=O)C1=C(c2ccc(F)cc2OCc2ccccc2)C[C@@H]2CC[C@H]1N2C(=O)N1CCC(O)(c2ccc(Cl)cc2)CC1 | nt | nt | nt | nt | -17 | nt
COP(=O)(CC(=O)O)c1ccccc1 (stereo unspecified) | 95* | -3 | 51* | 26 | nt | 36
c1ccc(-c2nc(N3CCOCC3)s[n+]2-c2ccccc2)cc1 | -44 | 52* | 9 | 14 | 4 | 7
